# Several values for one entry are separate records, joined by “and”; a condition that tells them apart may be missing. Equal values may be shown once. Records with an inconclusive call do not appear. Activity calls are given as the source filed them.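 The calls were made as follows, unless noted: active = compounds whose cell count with miR-34 switched on is under 0.7 times the count with it off; inactive = the rest.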
# What was measured:
# [1] = biological target: ATP-dependent translocase ABCB1 (Homo sapiens) (UniProt P08183); assay: P-glycoprotein substrate transport blockade – cell-based (AID 377; in the data active = fluorescence slope change above about 50%); settings: MDR1-expressing cells, fluorescent substrate accumulation slope; stronger effect = higher value; concentration not given here
# [2] = P. berghei load reduction in hepatocytes – cell-based, HepG2, luciferase luminescence, HepG2 viability, primary screen (AID 624349; in the data active = parasite load remaining mostly below about 12%, no sharp cut-off; inactive = mostly above about 10%;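 also: 100% = mean of DMSO negative control wells on the same plate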); settings: P. berghei liver stage in HepG2, luciferase luminescence, concentration not given here; parasite load remaining: stronger effect = lower value; viability: measured here: HepG2 viability without parasites
# [3] = MELAS cybrid and Rieske KO viability enhancers – cell-based, MELAS cybrids, Rieske KO mouse fibroblasts, CellTiter-Glo, primary screen (AID 1508586;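 active = mean z-score across replicates of 1.96 or higher in either the MELAS or the Rieske mutant cell line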;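 also: z relative to plate mean and SD of compound and empty wells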); settings: low glucose
# [4] = galactose survival enhancers in mitochondrial complex I cybrids – cell-based, galactose medium, ATP luminescence, primary screen (AID 1645843;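 active = z-score of at least 1.8 in each of two replicates, scored against plate mean and spread of sample wells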;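 also: positive z means more ATP and so rescue of galactose-driven cybrid death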); settings: complex I mutant cybrid cells, 72 h, stronger effect = higher value
# [5] = viability loss with induced miR-34 in A549 – imaging, A549 dox-inducible miR-34, nuclei and caspase counts, primary screen (AID 1347080); settings: A549 miR-34 inducible, Hoechst nuclei count, 48 h
# [6] = test system: Hepatitis C virus NS3 helicase; assay: blockers of NS3h binding to ssDNA – biochemical, fluorescence polarization, LOPAC1280 library, primary screen (AID 687035; in the data active = inhibition above about 37%); settings: Purified HCV NS3 helicase, Cy5-dT15 ssDNA binding fluorescence polarization; stronger effect = higher value; concentration not given here
# [7] = compounds altering Cy5-DNA-NS3h complex signal – biochemical, LOPAC1280, artefact control for HCV NS3 helicase inhibitor project (AID 687037; call rule not given here); settings: Cy5-DNA-NS3h complex fluorescence interference counterscreen
# [8] = blockers of cellular phospholipid synthesis – cell-based, LOPAC library, screen 4, primary screen (AID 1347384; call rule not given here); settings: animal cells, phospholipid biosynthesis inhibition screen; at 10 µM
# [9] = MELAS cybrid survival, CellTiter-Glo 48 h, stronger effect = higher value
# [10] = Rieske KO mouse fibroblast survival, CellTiter-Glo 72 h
# [11] = stronger effect = lower value, cell number ratio, induced over uninduced
# [12] = measured here: relative caspase fold change +Dox/-Dox
# [13] = measured here: total cells with miR-34 induction, stronger effect = lower value
# [14] = measured here: total cells without miR-34 induction
# Sequence of ATP-dependent translocase ABCB1 (Homo sapiens) (P08183 whole entry, looked up): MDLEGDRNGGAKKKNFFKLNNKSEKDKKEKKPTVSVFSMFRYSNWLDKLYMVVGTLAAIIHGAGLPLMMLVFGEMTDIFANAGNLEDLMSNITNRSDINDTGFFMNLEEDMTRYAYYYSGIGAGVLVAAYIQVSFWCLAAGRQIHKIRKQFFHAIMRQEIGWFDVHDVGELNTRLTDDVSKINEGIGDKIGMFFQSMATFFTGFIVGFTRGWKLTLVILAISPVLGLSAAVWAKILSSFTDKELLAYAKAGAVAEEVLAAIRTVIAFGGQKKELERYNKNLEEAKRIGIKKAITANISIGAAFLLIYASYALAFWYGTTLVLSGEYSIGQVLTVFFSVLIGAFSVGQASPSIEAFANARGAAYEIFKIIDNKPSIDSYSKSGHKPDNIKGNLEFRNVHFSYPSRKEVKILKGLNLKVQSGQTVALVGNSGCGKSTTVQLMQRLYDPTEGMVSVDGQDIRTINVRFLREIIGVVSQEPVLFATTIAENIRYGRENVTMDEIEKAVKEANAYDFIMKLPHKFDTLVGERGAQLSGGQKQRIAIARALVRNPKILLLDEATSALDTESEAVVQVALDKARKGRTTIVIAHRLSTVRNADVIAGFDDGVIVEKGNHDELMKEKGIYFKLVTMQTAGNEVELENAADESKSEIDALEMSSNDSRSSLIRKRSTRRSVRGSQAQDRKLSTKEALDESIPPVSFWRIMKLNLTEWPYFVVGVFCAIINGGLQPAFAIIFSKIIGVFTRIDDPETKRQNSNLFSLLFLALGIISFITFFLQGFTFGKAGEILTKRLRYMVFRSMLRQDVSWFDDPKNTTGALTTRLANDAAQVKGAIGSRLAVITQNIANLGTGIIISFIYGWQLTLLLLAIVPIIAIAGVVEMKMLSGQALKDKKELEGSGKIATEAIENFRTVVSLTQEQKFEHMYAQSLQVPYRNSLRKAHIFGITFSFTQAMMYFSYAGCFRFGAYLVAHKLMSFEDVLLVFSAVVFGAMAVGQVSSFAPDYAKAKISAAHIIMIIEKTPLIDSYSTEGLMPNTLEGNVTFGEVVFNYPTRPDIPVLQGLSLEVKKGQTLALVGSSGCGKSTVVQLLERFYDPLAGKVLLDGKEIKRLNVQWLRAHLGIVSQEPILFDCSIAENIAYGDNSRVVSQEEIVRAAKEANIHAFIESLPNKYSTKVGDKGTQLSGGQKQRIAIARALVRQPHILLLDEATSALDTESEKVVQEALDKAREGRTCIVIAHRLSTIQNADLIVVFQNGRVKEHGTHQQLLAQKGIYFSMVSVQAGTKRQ
structure (smiles),measurement,setting,value
N[C@H]1C[C@@H]1c1ccccc1,fluorescence slope change,[1],55% (active)
same,parasite load remaining,[2],52% (inactive) and 79.2% (inactive)
same,viability,[2],46.6% and 238%
same,z-score,[3]; [9],0.109 (inactive) and -0.281 (inactive)
same,z-score,[3]; [10],-0.102 and -1.1
same,z-score,[4],0.92 (inactive)
CCCCCCCCCCCCCC(=O)O[C@@H]1[C@@H](C)[C@@]2(O)[C@@H](C=C(CO)C[C@@]3(O)C(=O)C(C)=C[C@@H]23)C2C(C)(C)[C@@]21OC(C)=O (some centres not stated),fold change,[5]; [11],0.676 (active)
NC1CC1c1ccccc1 (configuration not stated),z-score,[3]; [9],-0.158 (inactive)
same,z-score,[3]; [10],-0.299
C#C[C@@]1(O)C=C[C@H]2[C@@H]3CCC4=CC(=O)CC[C@@H]4[C@@H]3CC[C@@]21CC,fold change,[5]; [11],0.87 (inactive)
same,fold change,[5]; [12],1.21
same,cell count,[5]; [13],7070
same,cell count,[5]; [14],8120
same,z-score,[3]; [9],-0.518 (inactive)
same,z-score,[3]; [10],0.382
N#CC(OC1OC(COC2OC(CO)C(O)C(O)C2O)C(O)C(O)C1O)c1ccccc1 (configuration not stated),fold change,[5]; stronger effect = lower value,0.82 (inactive)
same,fold change,[5]; [12],1
same,cell count,[5]; [13],6790
same,cell count,[5]; [14],8280
same,z-score,[3]; [9],-0.2 (inactive)
same,z-score,[3]; [10],-0.452
Clc1ccc(C(Cn2ccnc2)OCc2c(Cl)cccc2Cl)c(Cl)c1 (configuration not stated),fold change,[5]; [11],0.876 (inactive) and 0.926 (inactive)
same,fold change,[5]; [12],1.06 and 1.05
same,cell count,[5]; [13],8420 and 7330
same,cell count,[5]; [14],9620 and 7910
same,z-score,[3]; [9],-0.214 (inactive) and 1.01 (inactive)
same,z-score,[3]; [10],-1.26 and 0.334
CC1CC[C@@]2(OC1)O[C@H]1C[C@H]3[C@@H]4CC=C5CC(O[C@@H]6OC(CO)C(O[C@@H]7OC(C)C(O)C(O)C7O)C(O)C6O[C@@H]6OC(C)C(O)C(O)C6O)CC[C@]5(C)[C@@H]4CC[C@]3(C)[C@@H]1C2C (some centres not stated),fold change,[5]; [11],0.658 (active)
same,fold change,[5]; [12],1.39
same,cell count,[5]; [13],1180
same,cell count,[5]; [14],1800
same,z-score,[3]; [9],2.01 (active)
same,z-score,[3]; [10],-1.08
O=c1ccc2cc(OC3OC(CO)C(O)C(O)C3O)c(O)cc2o1 (configuration not stated),fold change,[5]; [11],0.961 (inactive)
same,fold change,[5]; [12],0.851
same,cell count,[5]; [13],9070
same,cell count,[5]; [14],9440
same,z-score,[3]; [9],-0.23 (inactive)
same,z-score,[3]; [10],0.0251
Cc1ccc(-n2nccn2)c(C(=O)N2CCN(c3nc4cc(Cl)ccc4o3)CCC2C)c1 (configuration not stated),fold change,[5]; stronger effect = lower value,0.837 (inactive)
same,fold change,[5]; [12],0.399
same,cell count,[5]; [13],6970
same,cell count,[5]; [14],8330
same,z-score,[3]; [9],-0.269 (inactive)
same,z-score,[3]; [10],-2.87
COc1cc(-n2c(=S)[nH]c3ccccc3c2=O)c(Cl)cc1Cl,fold change,[5]; stronger effect = lower value,0.878 (inactive)
same,fold change,[5]; [12],0.323
same,cell count,[5]; [13],6620
same,cell count,[5]; [14],7540
same,z-score,[3]; [9],0.632 (inactive)
same,z-score,[3]; [10],1.12
CCN1C[C@]2(OC(=O)c3ccccc3NC(C)=O)CCC(OC)[C@]34C1C(C[C@H]23)[C@@]1(O)CC(OC)[C@H]2C[C@H]4[C@]1(O)C2OC (some centres not stated),fold change,[5]; stronger effect = lower value,0.952 (inactive)
same,fold change,[5]; [12],0.833
same,cell count,[5]; [13],7310
same,cell count,[5]; [14],7680
same,z-score,[3]; [9],-0.466 (inactive)
same,z-score,[3]; [10],-0.118
CC(=Cc1csc(C)n1)C1CC2O[C@]2(C)CCCC(C)C(O)C(C)C(=O)C(C)(C)C(O)CC(=O)O1 (some centres not stated),fold change,[5]; [11],1.08 (inactive)
same,fold change,[5]; [12],0.662
same,cell count,[5]; [13],1610
same,cell count,[5]; [14],1500
same,z-score,[3]; [9],1.69 (inactive)
same,z-score,[3]; [10],-0.237
N=C(N)c1ccc(CS(=O)(=O)F)cc1,inhibition,[6],-2% (inactive)
same,fluorescence ratio (interference),[7],1 (inactive)
same,fold change,[5]; stronger effect = lower value,1.04 (inactive)
same,fold change,[5]; [12],1.07
same,cell count,[5]; [13],11100
same,cell count,[5]; [14],10700
same,outcome,[8],inactive
same,z-score,[4],0.445 (inactive)
CCN1C[C@@]2(COC)C3[C@@H](OC)C4[C@@H]1C3([C@@H]1C[C@@]3(O)[C@H](OC(=O)c5ccccc5)[C@@H]1[C@]4(OC(C)=O)[C@@H](O)[C@@H]3OC)[C@H](OC)C[C@H]2O,inhibition,[6],-4% (inactive)
same,fluorescence ratio (interference),[7],1 (inactive)
same,fold change,[5]; stronger effect = lower value,1.01 (inactive)
same,fold change,[5]; [12],1.67
same,cell count,[5]; [13],10600
same,cell count,[5]; [14],10500
same,outcome,[8],inactive
same,z-score,[4],0.075 (inactive)
COCC1OC(=O)c2coc3c2[C@@]1(C)C1=C(C3=O)[C@@H]2CCC(=O)[C@@]2(C)CC1OC(C)=O (some centres not stated),fold change,[5]; [11],0.933 (inactive)
same,fold change,[5]; [12],0.632
same,cell count,[5]; [13],3850
same,cell count,[5]; [14],4130
same,z-score,[3]; [9],3.45 (active)
same,z-score,[3]; [10],-0.534
C=C[C@H]1CN2CCC1C[C@H]2C(O)c1ccnc2ccccc12 (some centres not stated),fold change,[5]; [11],0.935 (inactive)
same,fold change,[5]; [12],0.691
same,cell count,[5]; [13],8540
same,cell count,[5]; [14],9140
same,z-score,[3]; [9],-0.21 (inactive)
same,z-score,[3]; [10],0.792
NC(CC(=O)N1CCn2c(nnc2C(F)(F)F)C1)Cc1cc(F)c(F)cc1F (configuration not stated),fold change,[5]; [11],0.922 (inactive)
same,fold change,[5]; [12],0.671
same,cell count,[5]; [13],9670
same,cell count,[5]; [14],10500
same,z-score,[3]; [9],-0.323 (inactive)
same,z-score,[3]; [10],0.499
CC(C)[C@@]12OC1C1O[C@]13[C@]1(OC1C[C@@H]1C4=C(CC[C@@]13C)C(=O)OC4)C2O (some centres not stated),fold change,[5]; [11],0.989 (inactive)
same,fold change,[5]; [12],0.482
same,cell count,[5]; [13],1650
same,cell count,[5]; [14],1670
same,z-score,[3]; [9],1.17 (inactive)
same,z-score,[3]; [10],-0.457
Cc1c(N)nc(C(CC(N)=O)NCC(N)C(N)=O)nc1C(=O)NC(C(=O)NC(C)C(O)C(C)C(=O)NC(C(=O)NCCc1nc(-c2nc(C(=O)NCCC[S+](C)C)cs2)cs1)C(C)O)C(OC1OC(CO)C(O)C(O)[C@H]1OC1OC(CO)C(O)C(OC(N)=O)C1O)c1cnc[nH]1 (some centres not stated),fold change,[5]; [11],1.05 (inactive)
same,fold change,[5]; [12],0.471
same,cell count,[5]; [13],3100
same,cell count,[5]; [14],2960
same,z-score,[3]; [9],-0.352 (inactive)
same,z-score,[3]; [10],-0.104
O=C1/C(=C/c2ccccc2)C[C@@]2(O)[C@H]3Cc4ccc(O)c5c4[C@@]2(CCN3CC2CC2)[C@H]1O5,inhibition,[6],-4% (inactive)
same,fluorescence ratio (interference),[7],1 (inactive)
same,fold change,[5]; stronger effect = lower value,1.23 (inactive)
same,fold change,[5]; [12],1.39
same,cell count,[5]; [13],588
same,cell count,[5]; [14],478
same,outcome,[8],inactive
same,z-score,[4],-1 (inactive)
C=C1C[C@@H]2[C@@H](CC[C@@]3(C)C(=O)CC[C@@H]23)[C@@]2(C)C=CC(=O)C=C12,fold change,[5]; stronger effect = lower value,1.01 (inactive)
same,fold change,[5]; [12],1.02
same,cell count,[5]; [13],7640
same,cell count,[5]; [14],7540
same,z-score,[3]; [9],-0.495 (inactive)
same,z-score,[3]; [10],0.156
CCCN1CCO[C@@H]2c3cc(O)ccc3OC[C@@H]21,fold change,[5]; [11],0.947 (inactive)
same,fold change,[5]; [12],0.482
same,cell count,[5]; [13],8140
same,cell count,[5]; [14],8590
same,z-score,[3]; [9],0.111 (inactive)
same,z-score,[3]; [10],0.146
NC(N)=NOCCC(N)C(=O)O (configuration not stated),inhibition,[6],0% (inactive)
same,fluorescence ratio (interference),[7],1.1 (inactive)
same,fold change,[5]; stronger effect = lower value,0.949 (inactive)
same,fold change,[5]; [12],1.82
same,cell count,[5]; [13],9120
same,cell count,[5]; [14],9610
same,outcome,[8],inactive
same,z-score,[4],0.49 (inactive)
